# Experiments:
# Assay in all cases: yeast three-hybrid, YBZ-1, SC-Leu-His + 0.5 mM 3-AT, 4 days
# Settings in all cases: tags: N-Gal4 AD-HA kept; label: inside an RPR1-promoter hybrid RNA with tandem MS2 sites; ssRNA
# PUM1 PUF domain R3-SRT = PUM1 PUF domain R3-SRT (Homo sapiens, UniProt Q14671 828-1176, C935S;Q939T)
# Method in brief: (§1)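 Each repeat of the Pumilio-1 PUF domain was randomized at its three base-contacting residues, and these libraries were co-expressed from a centromeric plasmid with matching RNA elements in strain YBZ-1. After four days on SC-Leu (input) or SC-Leu-His + 0.5 mM 3-AT (selection), the repeat regions were PCR-amplified and Illumina-sequenced. The interaction score compares variant frequency between input and selection as a log change, computed in log2 with a pseudocount of 1 for absent variants.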
# PUM1 PUF domain R1-RTS = PUM1 PUF domain R1-RTS (Homo sapiens, UniProt Q14671 828-1176, S863R;R864T;Q867S)
# Method in brief: as §1
# PUM1 PUF domain R7-KPV = PUM1 PUF domain R7-KPV (Homo sapiens, UniProt Q14671 828-1176, S1079K;N1080P;E1083V)
# Method in brief: as §1
sequence,measurement,setting,value
GGCUAGAACUAGUGGAUCCCCCGGCGCCCGGCGGCUCGAGCCCGGGUAAGUGUAAGUAGUCUGCAUGCCGCCGGGCGCCAUGCCUGCAGGUCGACUCUAGAAAACAUG,binding signal,PUM1 PUF domain R3-SRT,4.32 log2 enrichment (interaction score)
GGCUAGAACUAGUGGAUCCCCCGGCGCCCGGCGGCUCGAGCCCGGGUAAGUGUAAAUCGUCUGCAUGCCGCCGGGCGCCAUGCCUGCAGGUCGACUCUAGAAAACAUG,binding signal,PUM1 PUF domain R1-RTS,4.45 log2 enrichment (interaction score)
GGCUAGAACUAGUGGAUCCCCCGGCGCCCGGCGGCUCGAGCCCGGGUAAGUUUAAAUAGUCUGCAUGCCGCCGGGCGCCAUGCCUGCAGGUCGACUCUAGAAAACAUG,binding signal,PUM1 PUF domain R7-KPV,4.82 log2 enrichment (interaction score)
GGCUAGAACUAGUGGAUCCCCCGGCGCCCGGCGGCUCGAGCCCGGGUAAGUCUAAAUAGUCUGCAUGCCGCCGGGCGCCAUGCCUGCAGGUCGACUCUAGAAAACAUG,binding signal,PUM1 PUF domain R7-KPV,4.07 log2 enrichment (interaction score)
